Values joined by “and” are separate entries in the source; they are usually repeats but may differ in a detail not shown here. Equal entries are not always repeated. Records with an inconclusive call do not appear. Active and inactive are the calls of the source. Unless noted, the call rests on the fitted dose curve; in most records, active means well fitted curve in the direction sought with a large enough effect; inconclusive means small, poorly fitted or top-dose-only effect, or another doubt; inactive means no such curve, though single readings can be large; an effect the other way counts as inactive or inconclusive.

Test [1] can be described thus: qHTS Assay for Lipid Storage Modulators (AID 1519; calls by dose curve; on activity change, negative = inhibition: on the % scale 0 is the no-effect control and ±100 the full control effect). Conditions: Drosophila S3 cells, BODIPY lipid droplet/cell ratio, laser cytometry, cells loaded with oleic acid. In short, it runs like this: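 Cells seeded at 5,000 per well were treated with compounds over a concentration series and loaded with oleic acid (400 uM, as added). Lipid droplet fluorescence (488 nm excitation, 500-530 nm channel) was read by laser-scanning cytometry and normalized to 20 uM Triacsin C.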
On the technique in general: In qHTS, concentration-response curves come from the screen itself.

A short description of test [2]: Cell Viability - LYMP2-010 (AID 981).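 Further: cells exposed to compound for 24 hours at 37 °C; nearly all actives have a fitted effect of over 55% in size.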 Further: potency means the concentration at half of the fitted maximal effect. The note with it: LYMP2-010 lymphoblastoid cell viability, qHTS; series mostly up to 92.2 µM. In short, it runs like this: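 Steps: seed 2500 LYMP2-010 cells per well; incubate 5 hr at 37 C; add compound; incubate 24 hr at 37 C; add CellTiter-Glo, wait 30 min at room temperature; read luminescence. Concentration-response fitted to Hill equation for AC50.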

Test [3] in a line: Cell Viability - LYMP2-012 (AID 982).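 Further: cellular ATP by luciferase luminescence where a drop means cytotoxicity; cells exposed to compound for one day before reading; nearly all actives have a fitted effect of over 55% in size.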 Further: potency means the concentration at half of the fitted maximal effect. Conditions: LYMP2-012 lymphoblastoid cell viability qHTS; series mostly up to 92.2 µM.
Test [4] can be described thus: Cell Viability - LYMP2-014 (AID 983).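 Further: cells exposed to compound for 24 h at 37 °C; nearly all actives have a fitted effect of over 50% in size.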 Further: potency means the concentration at half of the fitted maximal effect. The note with it: LYMP2-014 lymphoblastoid cells, viability qHTS; series mostly up to 92.2 µM. The gist of the method: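 Cells are plated at 2500/well and left 5 hr at 37 C. Compounds are added across a concentration range and incubated 24 hr at 37 C in complete medium. CellTiter-Glo is added, and luminescence is read after 30 min at room temperature.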

Test [5] can be described thus: Cell Viability - LYMP2-016 (AID 984).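 Further: cells exposed to compound for 24 hours at 37 °C; nearly all actives have a fitted effect of over 55% in size.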 Further: potency means the concentration at half of the fitted maximal effect. Conditions: LYMP2-016 lymphoblastoid cell viability, qHTS; series mostly up to 92.2 µM. In short, it runs like this:
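Acute toxicity in a Coriell human lymphoblastoid line is scored as loss of intracellular ATP over 24 h of treatment in complete medium. CellTiter-Glo signal is fitted across concentrations with the Hill equation to give AC50.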

Test [6] can be described thus: Cell Viability - LYMP2-018 (AID 985).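 Further: compound exposure lasted 24 hr at 37 °C; nearly all actives have a fitted effect of over 50% in size.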 Further: potency means the concentration at half of the fitted maximal effect. Conditions: LYMP2-018 lymphoblastoid cells, viability (qHTS); series mostly up to 92.2 µM. In short, it runs like this: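 Seed 2500 lymphoblastoid cells per well, incubate 5 hr at 37 C, add compound and incubate 24 hr at 37 C, add CellTiter-Glo, wait 30 min at room temperature, then read luminescence.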
A short description of test [7]: Cell Viability - LYMP2-020 (AID 986).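 Further: cells exposed to compound for 24 h at 37 °C; nearly all actives have a fitted effect of over 55% in size.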 Further: potency means the concentration at half of the fitted maximal effect. Conditions: series mostly up to 92.2 µM. The gist of the method:
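Seed 2500 cells per well and incubate 5 hr at 37 C. Add compounds at a concentration series and incubate 24 hr at 37 C. Add CellTiter-Glo, wait 30 min at RT, read luminescence, and fit a Hill curve for AC50.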

Test [8] in a line: Cell Viability - LYMP2-022 (AID 987). Further: nearly all actives have a fitted effect of over 55% in size. Further: potency means the concentration at half of the fitted maximal effect. The note with it: LYMP2-022 lymphoblastoid cell viability; series mostly up to 92.2 µM. In short, it runs like this: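 Cells were seeded at 2500 per well, rested 5 hr at 37 C, and treated with titrated compounds for 24 hr at 37 C. Cellular ATP was then quantified by luciferase luminescence, and AC50 values were derived from Hill-modelled concentration-response curves.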

Test [9] in a line: Cell Viability - LYMP2-024 (AID 988). Further: nearly all actives have a fitted effect of over 60% in size. Further: potency means the concentration at half of the fitted maximal effect. Conditions: LYMP2-024 lymphoblastoid cell viability; series mostly up to 92.2 µM. In short, it runs like this:
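qHTS cytotoxicity, human lymphoblastoid line, complete medium; 24 h cpd treatment, 37 C; CellTiter-Glo ATP luminescence readout; tetraoctylammonium bromide positive control; AC50 via Hill fit.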

For test [10], the target named is DNA repair nuclease/redox regulator APEX1 (Homo sapiens) (UniProt P27695). Description: qHTS Validation Assay for Inhibitors of the Human Apurinic/apyrimidinic Endonuclease 1 (APE1) (AID 1705;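 further: TAMRA fluorescence gain over two minutes as APE1 cuts a quenched THF abasic duplex; on the % scale 0 is the no-effect control and ±100 the full control effect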). Conditions: purified APE1 endonuclease activity, fluorescence, titration; series mostly up to 57.1 µM. The gist of the method: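 Endonuclease activity of human APE1 is followed as dequenching when the enzyme incises a tetrahydrofuran abasic site in a short duplex labelled 5'-TAMRA/3'-BHQ-2 (50 nM final), after 15 min enzyme–compound preincubation at room temperature.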

A short description of test [11]: Counterscreen for APE1 Inhibitors: Fluorescent Dye Displacement Validation Assay (AID 1707).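 Further: plate controls were ThO with dsDNA and no compound for no effect and ThO without dsDNA for full effect.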 The note with it: fluorescent dye displacement from DNA; series mostly up to 57.1 µM. The gist of the method:
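Signal: ThO fluorescence (ex 480 nm/em 540 nm) on binding 50 nM dsDNA; displacement by test compound reduces it. Conditions: 250 nM dye, 50 mM Tris-HCl pH7.5, 2 mM MgCl2, 50mM NaCl, 0.01% Tween-20.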

For test [12], the target named is Endonuclease 4 (Escherichia coli (strain K12)) (UniProt P0A6C1). Description: Counterscreen for APE1 Inhibitors: qHTS Validation Assay for Inhibitors of Endonuclease IV (AID 1708). Further: on the % scale 0 is the no-effect control and ±100 the full control effect. Conditions: E. coli endonuclease IV, DNA cleavage fluorescence; series mostly up to 57.1 µM. In short, it runs like this:
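Conditions: 2 nM enzyme, 50 nM TAMRA/BHQ-2 substrate, pH 7.5 Tris buffer with 2 mM MgCl2, RT. Compound preincubation 15 min; readout three fluorescence reads 60 s apart, third-minus-first.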
In general terms: A counterscreen serves to expose hits that act by an unwanted route or on another target.

A short description of test [13]: qHTS for differential inhibitors of proliferation of Plasmodium falciparum line 7G8 (AID 1815).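 Further: parasite growth measured after three days of incubation; plate controls were vehicle wells for no effect and reference inhibitor wells for full effect.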 The note with it: Plasmodium falciparum 7G8 proliferation inhibition; series mostly up to 28.7 µM.
Test [14] is described as follows: qHTS for differential inhibitors of proliferation of Plasmodium falciparum line D10 (AID 1877).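 Further: parasites grown with compound for 72 h before DNA staining; plate controls were vehicle wells for no effect and reference inhibitor wells for full effect.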 The note with it: series mostly up to 28.7 µM.
The nature of test [15]: Cell Viability - LYMP1-002 - Assay at 40 hr (AID 994).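 Further: 0% = DMSO only and full inhibition = 92 µM tetraoctylammonium bromide; nearly all actives have a fitted effect of over 60% in size.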 The note with it: LYMP1-002 lymphoblastoid cell viability; series mostly up to 92.2 µM. In short, it runs like this: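 Cells are plated at 2500 per well and rested 5 hr at 37 C. Compounds are added and incubated 40 hr at 37 C. CellTiter-Glo reagent is added for 30 min at room temperature before luminescence is read.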

The mark [16] stands for this setting: measured here: cell count channel max response.
Setting [17] is: measured here: lipid channel max response.

DNA repair nuclease/redox regulator APEX1 (Homo sapiens), sequence (P27695 whole entry, looked up): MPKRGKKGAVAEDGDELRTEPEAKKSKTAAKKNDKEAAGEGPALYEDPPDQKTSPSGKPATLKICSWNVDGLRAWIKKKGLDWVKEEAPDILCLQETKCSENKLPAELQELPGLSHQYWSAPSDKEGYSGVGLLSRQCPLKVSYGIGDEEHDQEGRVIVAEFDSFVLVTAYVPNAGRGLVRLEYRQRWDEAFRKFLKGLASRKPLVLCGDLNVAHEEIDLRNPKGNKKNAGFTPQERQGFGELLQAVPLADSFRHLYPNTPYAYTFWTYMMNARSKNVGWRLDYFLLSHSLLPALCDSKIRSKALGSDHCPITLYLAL

Turning to `NCC(O)CC(=O)O` (stereo not given), in [1] (at 57.5 µM (top of the series)), the activity change, negative = inhibition was 7.57% (inactive). The values for the max response in [1] (setting [16]) and in [1] (setting [17]) were 11% and 22.3%, respectively.

Consider `Oc1ccc(/C=C/c2cc(O)cc(O)c2)cc1`, for which the Potency entry in test [2], in [3], in [4], in [5], in [6] and in [7] was “inactive” in each case. In addition, the Potency result in test [8], in [9] and in test [13] was “inactive” in each case. Further, the activity change, negative = inhibition in [1] (at 57.5 µM (top of the series)) was 25.3% (inactive). Also, the figures for the max response in test [1] (setting [16]) and in test [1] (setting [17]) were -23.2% and 2.31%, respectively. Besides, the compound was called inactive in test [10], in [11], in test [12] and in [14].

On to `CCCc1nc(C(C)(C)O)c(C(=O)OCc2oc(=O)oc2C)n1Cc1ccc(-c2ccccc2-c2nn[nH]n2)cc1`, for which the activity change, negative = inhibition in test [1] (at 57.5 µM (top of the series)) is 8.57% (inactive). Further, the max response in [1] (setting [16]) worked out at 19.2%; in test [1] (setting [17]), 29.3%.

For `Cc1ncc(C[n+]2csc(CCO)c2C)c(N)n1`, the activity change, negative = inhibition in [1] (at 25.7 µM (top of the series)) was -1.32% (inactive). For the same compound, the values for the max response in test [1] (setting [16]) and in test [1] (setting [17]) were 9.62% and 7.5%, respectively.

Turning to `CNC(=O)c1c(I)c(C(=O)NCC(=O)Nc2c(I)c(C(=O)O)c(I)c(C(=O)NCCO)c2I)c(I)c(N(C)C(C)=O)c1I`, the activity change, negative = inhibition in test [1] (at 25.7 µM (top of the series)) was -2.02% (inactive). The max response in [1] (setting [16]) is -4.35%; in [1] (setting [17]), -10.2%.

As for `CC(=O)[C@H]1CC[C@H]2[C@@H]3C=CC4=CC(=O)CC[C@@]4(C)[C@H]3CC[C@]12C`, the activity change, negative = inhibition in test [1] (at 25.7 µM (top of the series)) is -2.63% (inactive). The results for the max response in test [1] (setting [16]) and in test [1] (setting [17]) were -13.1% and -17%, respectively.

Consider `CC(=O)N=c1sc(S(N)(=O)=O)nn1C`, for which the activity change, negative = inhibition in test [1] (at 25.7 µM (top of the series)) was -5.24% (inactive); in [1] (at 57.5 µM (top of the series)), -1.51% (inactive). In addition, the max response in [1] (setting [16]) is -10.9% and 5.08%; in test [1] (setting [17]), -12.6% and 4.84%.

For the compound `CN1C(=O)OC(C)(C)C1=O`, in test [1] (at 25.7 µM (top of the series)), the activity change, negative = inhibition is 0.553% (inactive). Also, the values for the max response in test [1] (setting [16]) and in test [1] (setting [17]) were 9.38% and 10.6%, respectively.

For `NC(N)=O`, the Potency entry in test [2], in [3], in [4], in test [5], in test [6] and in [7] was “inactive” in each case. Further, the Potency entry in test [8], in test [9] and in [15] was “inactive” each time. Also, in test [1] (at 57.5 µM (top of the series)), the activity change, negative = inhibition was 6.91% (inactive). In addition, the max response is 16.8% in test [1] (setting [16]) and 28% in test [1] (setting [17]).

On to `OC[C@H]1O[C@@H]2O[C@H]3[C@H](O)[C@@H](O)[C@@H](O[C@H]4[C@H](O)[C@@H](O)[C@@H](O[C@H]5[C@H](O)[C@@H](O)[C@@H](O[C@H]6[C@H](O)[C@@H](O)[C@@H](O[C@H]7[C@H](O)[C@@H](O)[C@@H](O[C@H]1[C@H](O)[C@H]2O)O[C@@H]7CO)O[C@@H]6CO)O[C@@H]5CO)O[C@@H]4CO)O[C@@H]3CO`, for which the Potency entry in [2], in [3], in test [4], in [5], in test [6] and in test [7] was “inactive” throughout. Besides, the Potency result in [8], in test [9] and in test [15] was “inactive” in each case.

In the case of `O=P(O)(O)O`, the Potency entry in test [2], in [3], in [4], in [5], in test [6] and in [7] was “inactive” throughout. Moreover, the Potency entry in [8], in [9] and in [15] was “inactive” each time.

In the case of `OCl`, the Potency entry in test [2], in test [3], in test [4], in test [5], in test [6] and in test [7] was “inactive” each time. Besides, the Potency result in test [8], in [9] and in [15] was “inactive” in each case.

Consider `C=C1C(CCl)(CCl)C2(Cl)C(Cl)C(Cl)C1(Cl)C2(Cl)Cl` (stereo not given), for which the Potency in [2] is 39.8 µM (active); in test [3], 39.8 µM (active); in test [4], 50.1 µM (active); in test [5], 50.1 µM (active); in [6] it was 50.1 µM (active); in test [7], 50.1 µM (active). In addition, the Potency in test [8] and in test [9] was 39.8 µM (active) each time.

Take `CCCCC`: the Potency entry in test [2], in test [3], in test [4], in [5], in test [6] and in test [7] was “inactive” throughout. Also, the Potency entry in test [8], in [9] and in [15] was “inactive” throughout.

Take `Cc1ccc(S(=O)(=O)O)cc1C`: the Potency result in test [2], in test [3], in test [4], in [5], in test [6] and in test [7] was “inactive” in each case. Also, the Potency result in test [8], in test [9] and in test [15] was “inactive” each time.

In the case of `O.O.O.O.O.O.O.O=S(=O)([O-])[O-].[Co+2]`, the Potency entry in test [5], in test [6] and in test [15] was “inactive” throughout.

Turning to `CCCCO`, the Potency result in [2], in [3], in test [4], in test [5], in test [6] and in [7] was “inactive” in each case. In addition, the Potency result in [8], in test [9] and in test [15] was “inactive” in each case.

For the origin of these results see PubChem BioAssay (NCATS).
